Laboratory results published in PubChem BioAssay (NCI).
The panel holds about 79,000 compounds, 15% with a hit somewhere; the sample as a whole holds those more often. Unmarked numbers belong to inactive results. Active and inactive are the calls of the source. No stated cut-off is given here; in the data, active means growth inhibition above about 70%; inactive means the rest.

Experiments:
[1] = NCI Yeast Anticancer Drug Screen. Data for the rad50 strain (AID 155);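 further: 0% = growth of vehicle-only cultures of the same strain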; settings: S. cerevisiae rad50 strain growth inhibition, stronger effect = higher value
In short: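 Readout: growth inhibition relative to vehicle-treated cultures. Compound exposure was carried out in a genetically defined yeast strain deficient in DNA damage repair.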

[2] = NCI Yeast Anticancer Drug Screen. Data for the mec2-1 strain (AID 157); settings: S. cerevisiae mec2-1 strain, stronger effect = higher value
In short: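 Compounds were applied to mec2-1 yeast cells. Their growth was then compared with that of vehicle-treated cultures to give growth inhibition.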

[3] = NCI Yeast Anticancer Drug Screen. Data for the sgs1 mgt1 strain (AID 161);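 further: 0% = growth of cultures given vehicle only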; settings: S. cerevisiae sgs1 mgt1 strain, stronger effect = higher value
In short: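 Yeast cells carrying a defined DNA-repair defect were exposed to test compounds. Growth inhibition was measured relative to vehicle-treated controls.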

[4] = NCI Yeast Anticancer Drug Screen. Data for the cln2 rad14 strain (AID 165);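 further: 0% = growth equal to vehicle treated cultures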; settings: S. cerevisiae cln2 rad14 strain, stronger effect = higher value
In short: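 Strain: cln2 rad14 yeast, altered in cell cycle control and DNA damage repair. Read-out: growth inhibition vs vehicle.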

[5] = NCI Yeast Anticancer Drug Screen. Data for the bub3 strain (AID 167); settings: S. cerevisiae bub3 mutant strain, stronger effect = higher value
In short: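 Readout: yeast growth inhibition, expressed relative to vehicle-only wells. The test organism is a mutant strain from a panel with lesions in DNA repair or checkpoint genes.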

[6] = NCI Yeast Anticancer Drug Screen. Data for the mlh1 rad18 strain (AID 175); settings: S. cerevisiae mlh1 rad18 strain growth inhibition, stronger effect = higher value
In short: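 A repair-deficient yeast strain is exposed to test compound, and growth is scored relative to vehicle-treated controls.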

[7] = at 5.0 µM (retest, dose inferred, filed as 0.5)
[8] = at 50.0 µM (retest, dose inferred, filed as 5.0)

SMILES	growth inhibition [1, 7]	growth inhibition [1, 8]	growth inhibition ([1]; at 50.0 µM)	growth inhibition [2, 7]	growth inhibition [2, 8]	growth inhibition ([2]; at 50.0 µM)	growth inhibition [3, 7]	growth inhibition [3, 8]	growth inhibition ([3]; at 50.0 µM)	growth inhibition [4, 7]	growth inhibition [4, 8]	growth inhibition ([4]; at 50.0 µM)	growth inhibition [5, 7]	growth inhibition [5, 8]	growth inhibition ([5]; at 50.0 µM)	growth inhibition [6, 7]	growth inhibition [6, 8]	growth inhibition ([6]; at 50.0 µM)
C=CCc1ccc2c(C)cc[n+](C)c2c1O	12%	99% (active)	100% (active)	19%	99% (active)	99.2% (active)	21%	99% (active)	99% (active)	-17%	99% (active)	99.5% (active)	1%	99% (active)	99.1% (active)	23%	99% (active)	98.8% (active)
CC(C)COC(=O)c1ccc(N=Cc2ccc(C=Nc3ccc(C(=O)OCC(C)C)cc3)cc2)cc1	25%	25%	31.6%	16%	16%	-34.1%	14%	14%	-10.2%	7%	7%	1.75%	9%	9%	-20.8%	-1%	-1%	-12.3%
COc1ccc(N)c([N+](=O)[O-])c1	-5%	13%	41.8%	1%	23%	58%	-2%	12%	69.5%	-1%	10%	39%	2%	30%	48.9%	-4%	31%	27.9%
CCC(C)(C)C(=O)OCC(=O)c1ccc(-c2ccccc2)cc1	-15%	-17%	-5.8%	5%	-4%	8.25%	2%	-3%	-7.4%	33%	-57%	-3.35%	29%	25%	62.2%	-11%	-4%	12.8%
CCOC(=O)C1c2[nH]c3ccccc3c2CCN1C(=O)c1ccc(OC)o1 (stereo not given)	0%	71% (active)	83.5% (active)	-36%	60%	79.8% (active)	13%	80% (active)	82% (active)	7%	81% (active)	67.7%	-17%	76% (active)	84.3% (active)	-12%	73% (active)	83.2% (active)
CCCCNCc1c(O)ccc2ccccc12	14%	99% (active)	99.1% (active)	3%	99% (active)	99.2% (active)	17%	99% (active)	99.1% (active)	10%	98% (active)	95.8% (active)	21%	99% (active)	99% (active)	36%	99% (active)	99.2% (active)
O=Cc1ccc2cc(Cl)ccc2n1	-156%	-135%	-14.9%	-48%	-55%	18.4%	-63%	-63%	10%	-50%	-67%	46.6%	-71%	-83%	-14.4%	-138%	-111%	2.55%
O=C(NNc1ccccc1)C(O)C(O)C(O)C(O)C(O)C(O)C(O)CO (stereo not given)	17%	87% (active)	69.1%	10%	78% (active)	39.4%	10%	82% (active)	88.1% (active)	3%	82% (active)	95.9% (active)	1%	94% (active)	88.3% (active)	45%	96% (active)	92.8% (active)
N#CC1=C(C#N)Sc2nc3cc(Cl)ccc3nc2S1	17%	99% (active)	68.7%	24%	99% (active)	91.1% (active)	30%	98% (active)	77.9% (active)	25%	99% (active)	20.6%	19%	98% (active)	41.9%	29%	99% (active)	94.8% (active)
Cc1cc(Cl)cc2c1NC(=O)C2(O)C(C)C(=O)c1ccc(Cl)cc1 (stereo not given)	-2%	63%	99.4% (active)	-1%	71% (active)	98.5% (active)	11%	77% (active)	99.5% (active)	-1%	99% (active)	99.1% (active)	-4%	99% (active)	99.5% (active)	-5%	77% (active)	98.8% (active)
